The campaign covered roughly 65,000 compounds. About 2,100 (3.2%) showed an effect of 50% or more. The median lay at about -52%. Only a selection was taken, and strong results are over-represented in it overall.

The test system of the experiment is Plasmodium falciparum. Briefly: Screen against P. falciparum Asexual Blood Stage (ABS), at 5uM. Format: functional, Dd2. The conditions noted are these: tested at 5 uM.
For `CCCS(=O)(=O)CCSc1cccc(C#N)c1`, the INHIBITION is listed as -113%.
Take `Cc1cc(C(N)=O)nc(C2(C)CCCN2Cc2cnn(C)c2C)n1` (stereo unspecified): the INHIBITION is given as -80.5%.
Take `O=C(CO)N1CCC(c2cncc(-c3cccc(Cl)c3)n2)CC1`: the INHIBITION is reported as -122%.
Next, `COc1cccc(CN2CCCC(Nc3cccc(F)c3)C2)c1O` (stereo unspecified): 67.3%; `O=C1N(Cc2cccc(F)c2F)CCCC1(O)CNCc1ccccn1` (stereo unspecified): 4.26%; `O=c1cc(C2CCNCC2)nc(Cc2cccc(Cl)c2)[nH]1`: -25.9%.
For the compound `Cc1cc(S(=O)(=O)N2CCC(S(C)(=O)=O)C2)ccc1F` (stereo unspecified), the INHIBITION is listed as -22.2%.
As for `CN(C)C(=O)CN1CCCC2(CCN(c3ccsc3)C2=O)C1` (stereo unspecified), the INHIBITION was -78.3%.
With `O=C1CC2(CCN(CCO)CC2)CN1Cc1cc(F)cc(F)c1`, the INHIBITION is recorded as 19.3%.
Next, `CN1CCCn2c(nc(CNS(=O)(=O)C3CC3)cc2=O)C1`: -41.3%; `CCOC(=O)c1nc(COc2ccc(CC(N)=O)cc2)no1`: -26%.
Next, `Cc1nnc(N2CCCC3(CN(Cc4ccc(F)cc4)CCO3)C2)o1` (stereo unspecified): -65.4%; `CC(Oc1ccc2c(c1)OCO2)C(=O)N1CCC(N2CCOCC2)CC1` (stereo unspecified): -162%.
Next, `CC(C)(C)CN1CCCC(c2nccnc2Nc2cnccn2)C1` (stereo unspecified): 22.1%; `CNCC(=O)N1CCCC1c1cncc(Oc2ccc(F)cc2)n1` (stereo unspecified): 69.8%; `NC(=O)NCC(=O)N1C[C@@H]2CC[C@H]1CN(Cc1ccccc1)C2`: -9.53%.
As for `Cc1cc(C[C@@H]2CCC[C@H]2NCc2cccc(F)c2F)on1`, the INHIBITION was -58.5%.
Take `O=C(c1cccc(Cn2ccnc2)c1)N1CCCC(n2ccnc2)C1` (stereo unspecified): the INHIBITION was found to be -59.1%.
Next, `CCc1nnc(Nc2cccc(C3CCN(c4cnccn4)CC3)n2)s1`: 55.5%; `CNCc1cc(C)n(-c2ccccc2OC)c1C`: 30.8%.
Next, `CN(C)[C@@H]1CO[C@H](CNC(=O)Nc2ccccc2)[C@H]1O`: -60.7%; `COc1ccc(Cl)cc1CCNC(=O)N(C)CC1CCOC1` (stereo unspecified): -102%.
Consider `COCCN1CCC(CNC(=O)c2cc(Cl)c[nH]2)CC1`, for which the INHIBITION was -2.76%.
Next, `CN(C)c1ncc(I)c(C2CCCCN2S(C)(=O)=O)n1` (stereo unspecified): -17.7%.
As to `NCC(=O)N1CCCC1c1nccnc1Nc1ncccn1` (stereo unspecified), the INHIBITION was determined as -91.6%.
With `O=C1CC(c2ccncc2)C2(CCN(CCc3ccccc3)CC2)N1` (stereo unspecified), the INHIBITION is listed as -55.3%.
Next, `Cc1cccc(Nc2ccc(C3CCN(Cc4ncc[nH]4)CC3)nc2)n1`: 51.8%; `Cc1nccn1CCC1CCCCN1Cc1cccc(CCN)c1` (stereo unspecified): 59.8%; `CC(=O)Nc1ccc(-n2cncn2)c(F)c1`: 47.2%.
For the compound `CN(C)C(=O)C1CCCN(C(=O)c2ccccc2-n2cc(CN)cn2)C1` (stereo unspecified), the INHIBITION was 25.8%.
Turning to `O=C(CCc1ccccn1)N1CCCC(n2cncn2)C1` (stereo unspecified), the INHIBITION is -46.3%.
Next, `Cc1cc(NCCN2CCNC2=O)nc2cc3c(cc12)CCC3`: -14.4%.
In the case of `c1cc(-c2nc(C3CCN(Cc4ccsc4)CC3)no2)ccn1`, the INHIBITION is listed as -4.11%.
Next, `Cc1csc(N2CCN(CC(=O)Nc3ccncc3)CC2C)n1` (stereo unspecified): -32.7%; `CC(C)Oc1cccc(CN2CCC(C(C)N3CCOCC3)CC2)c1` (stereo unspecified): 55.8%.
In the case of `COc1ccc(C2=Nn3c(CCN)nnc3-c3ccccc3C2)cc1`, the INHIBITION was 32.1%.
Consider `CC(C)c1nn(C)c(N(C)C)c1CNCc1cccnc1N(C)C`, for which the INHIBITION was 21%.
In the case of `Cc1cnn(CC2CCCCN2C(=O)Cc2cn3ccsc3n2)c1` (stereo unspecified), the INHIBITION was found to be -120%.
Next, `COc1ccc(C(=O)NCC(c2cccn2C)N2CCCC2)cc1OC` (stereo unspecified): 28%.
Next, `CCn1cc(CN2CCCC(c3[nH]ncc3-c3ccc(F)cc3)C2)cn1` (stereo unspecified): 60.9%; `CC(=O)N(Cc1ncc(C(C)C)o1)C1CCN(Cc2cc(C)no2)C1` (stereo unspecified): 59%; `COCC(=O)N1CCC2(CC1)CN(c1ccccn1)CCO2`: -89.8%.
Consider `Cc1ccc(CCNC(=O)CC2COCCN2S(=O)(=O)N(C)C)s1` (stereo unspecified), for which the INHIBITION is -49%.
Next, `Cc1ccc2c(c1)C1(CCNCC1)CN2C(=O)C(C)C`: 32.6%; `CN1CCCC(Cc2cncc(C(=O)N3CCOCC3)c2)C1` (stereo unspecified): -133%.
`c1csc(CCNc2nc(-c3ccncc3)nc3c2CCNCC3)c1`: the INHIBITION was 53.5%.
Consider `Cc1ccc2c(c1)CN(C(=O)C1CCCCC1)C(CN(C)C)CO2` (stereo unspecified), for which the INHIBITION is 66%.
Next, `O=C(Nc1ccc(F)cc1)N1C[C@@H]2CC[C@H]1CN(Cc1cccnc1)C2`: -74.3%.
Next, `Cc1cc(NC(=O)NCc2cccnc2OC2CCCC2)n(C)n1`: -37%.
As for `O=C(c1ccncc1)N1CCC2(CC1)CCN(C(=O)c1cccnc1)C2`, the INHIBITION was -57.2%.
Consider `Cc1ccc(C(CNCc2cnn(C(C)C)c2)N2CCOCC2)s1` (stereo unspecified), for which the INHIBITION is on record as 35.9%.
In the case of `COCc1cccc(CNCc2c(C(C)C)nn(C)c2N(C)C)c1`, the INHIBITION was 36.5%.
As to `COC1CCN(CCNC(=O)NC(C)c2ccc(F)c(F)c2)CC1` (stereo unspecified), the INHIBITION was 45.9%.
`COc1ccc(-c2csc3c2c(N)nc(=O)n3CC(N)=O)cc1`: the INHIBITION is given as -61.4%.
Next, `Cc1cccc(CN2CCc3nnc(CN4CCCC4=O)n3CC2)n1`: -48.8%.
With `CCCOC1CCCN(c2ccnc(C(=O)NCc3ccco3)c2)C1` (stereo unspecified), the INHIBITION is listed as 64.2%.
Turning to `c1ncc2c(n1)CN(Cc1nc(-c3ccsc3)no1)CC2`, the INHIBITION is reported as -41.7%.
Next, `Cc1nc(N(C)CCN(C)C)c2cnn(C)c2n1`: -71.9%; `COc1ccc(CN2CCOC(CCc3ccnc(N)c3)C2)cc1` (stereo unspecified): 38.1%; `Cc1cnc2n(c1=O)C(CC(=O)NCc1ccc(Cl)cc1)CS2` (stereo unspecified): -30.4%.
Next, `CN(Cc1nccn1C)C1CCCN(CCCc2ccccc2)C1` (stereo unspecified): 63.9%; `Cc1ccsc1C(Cc1ccccc1)NC(=O)CSCC(N)=O` (stereo unspecified): -9.21%.
As for `CC(=O)Nc1nc(C(=O)N2CCCC(n3nc(C)nc3C)C2)cs1` (stereo unspecified), the INHIBITION is on record as -113%.
Next, `CNC(=O)COC1COC2(CCN(Cc3ccncc3F)CC2)C1` (stereo unspecified): -146%; `COc1ccc(CN2CCCn3cnc(COC(C)C)c3C2)cc1`: -12.6%; `Cc1nc(C)n(CC2CCCN2Cc2ncc(C(C)(C)C)o2)n1` (stereo unspecified): 61.9%.

For the origin of these results see ChEMBL document CHEMBL4513216, “Probing the Open Global Health Chemical Diversity Library for Multistage-Active Starting Points for Next-Generation Antimalarials” (ACS Infect Dis, 2020).
